Compound activity (PubChem)
CYP2C9 inh: inhibitors of human CYP2C9. AID 777. inhibition, % at 5 µM. P11712. CYP2C9 Supersomes, luciferin-H conversion, luminescence. actives 20% (n = 96,000);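 active = blocking of liver enzyme CYP2C9 beyond about 50% at 5 µM, limit read from the data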
Target sequence (P11712 whole entry, looked up): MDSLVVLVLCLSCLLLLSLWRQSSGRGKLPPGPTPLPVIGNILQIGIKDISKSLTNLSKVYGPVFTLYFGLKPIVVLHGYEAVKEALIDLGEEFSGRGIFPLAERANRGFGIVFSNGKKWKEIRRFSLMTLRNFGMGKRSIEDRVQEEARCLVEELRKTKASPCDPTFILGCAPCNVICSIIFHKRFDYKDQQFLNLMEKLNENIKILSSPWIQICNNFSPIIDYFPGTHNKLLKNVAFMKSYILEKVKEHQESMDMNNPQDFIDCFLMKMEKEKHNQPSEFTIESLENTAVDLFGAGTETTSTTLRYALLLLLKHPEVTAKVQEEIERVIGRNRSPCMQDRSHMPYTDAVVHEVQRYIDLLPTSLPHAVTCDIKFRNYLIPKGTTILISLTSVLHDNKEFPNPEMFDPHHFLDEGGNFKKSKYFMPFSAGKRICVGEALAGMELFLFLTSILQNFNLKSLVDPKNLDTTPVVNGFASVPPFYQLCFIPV
CYP2C19 inh: blocks human cytochrome P450 2C19. inhibition, % at 5 µM. CYP2C19 Supersomes, luciferin-H EGE luminescence, 30 min. P33261. AID 778. actives 21% (n = 96,000);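 active = CYP2C19 inhibition above a set limit at 5 µM in the primary screen, cut at about 50% in these data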;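 also: plate controls were negative control wells for no effect and 2.5 mM tranylcypromine positive control for full effect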
CYP2C9 activ: CYP2C9 (human) activation | recombinant CYP2C9, luciferin-H conversion, luminescence; stronger effect = higher value; factor 1 = untreated enzyme, 0 = blocked | activation factor at 5 µM | actives 1.4% (n = 96,000) | AID 1024;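 active = activation factor of 2 or more for CYP2C9 at a 5 µM dose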;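 also: 0 = sulfaphenazole-blocked wells and 1 = vehicle-only wells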
PostGolgi yeast: growth inhibition of a yeast mutant, post-Golgi transport screen; post-Golgi transport phenotypic cell assay; actives 0.9% (n = 98,000); inhibition, % at 10 µM;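 also: yeast cells grown in 1536-well plates; yeast grown about 18 h at 30C before absorbance read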
PostGolgi ctrl: growth of the yeast control strain, post-Golgi counter-screen | inhibition, % at 10 µM | efflux-deficient yeast background strain, growth absorbance A615, 16 h | AID 738 | actives 5% (n = 98,000)
CYP2C19 act: increases human CYP2C19 enzyme activity; 96,000 tested, under 10 active; recombinant CYP2C19, luciferin-H EGE luminescence; stronger effect = higher value; 0 = fully inhibited enzyme, 1 = untreated enzyme; activation factor at 5 µM; P33261;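 active = activation factor of at least 2 at 5 µM in the primary screen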;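 also: 0 = wells with 2.5 mM tranylcypromine and 1 = vehicle-only wells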
* marks the source's active call; other numbers are inactive results; x = no result given. Sampled rows, rich in hits. Any-hit rate of the full collection: about 32%. Rule as the data show it, unless noted: active = inhibition above about 30%; inactive = the rest.

SMILES	CYP2C9 inh	CYP2C19 inh	CYP2C9 activ	PostGolgi yeast	PostGolgi ctrl	CYP2C19 act
OCCSc1c(F)c(SCCO)c(SCCO)c(F)c1SCCO	70*	40	0.3	2	-1	0.6
O=C(NCc1ccccc1)c1cnsn1	-4	-2	1	-5	-9	1
Cc1ccc(NC(=O)NC(=O)N(c2ccccc2)S(C)(=O)=O)cc1	-4	10	1	-1	-2	0.9
O=C(CN1C(=O)C2CC=CCC2C1=O)NC1CCCc2ccccc21 (stereo unspecified)	5	-18	0.9	0	-1	1.2
COc1ccc(CCN2C(=O)C3CC(C)=C(C)CC3C2=O)cc1OC (stereo unspecified)	4	44	1	3	28	0.6
COc1ccccc1NC(=O)CS(=O)(=O)c1cccc2nsnc12	-154	40	2.5*	-4	7	0.6
COC(=O)c1c(NC(=O)CSc2nnc(CNc3ccc(Cl)cc3)o2)sc(C)c1C	46	13	0.5	-5	26	0.9
COc1cccc(OC)c1C(=O)Nc1ccccc1N1CCCC1	2	10	1	6	12	0.9
NC(=O)CNC1CC(=O)N(CCc2ccccc2)C1=O (stereo unspecified)	7	14	0.9	-12	0	0.9
COc1ccccc1NC(=O)CN1CCN(c2ccccc2F)CC1	66*	88*	0.3	-3	10	0.1
O=C(Nc1ccc(OC(F)F)cc1)Nc1cccc(C(F)(F)F)c1	25	29	0.8	79*	64*	0.7
Cc1cc2nc(SCC(=O)N(C)C)c3c(c2cc1C)CCCC3	18	2	0.8	0	31*	1
Cn1nnnc1SCC(=O)N1CCN(c2ccccc2)CC1	-23	41	1.2	1	-7	0.6
O=C(/C=C/Nc1cccc(C(F)(F)F)c1)c1ccc(Oc2ncccn2)cc1	-5	29	1.1	-3	18	0.7
COc1cc(CNCCc2ccccc2F)ccc1OCc1ccc(Cl)nc1	33	76*	0.7	-1	10	0.2
CCN(c1ccccc1)S(=O)(=O)c1ccc(N)c(OC)c1	-184	62*	2.8*	-13	2	0.4
CCOc1c(Br)cc(CNc2ccc3c(c2)OCCO3)cc1OC	86*	86*	0.1	-4	0	0.1
CCOC(=O)N1CCC(NC(=O)c2ccc3nc4ccccc4c(=O)n3c2)CC1	17	-1	0.8	-6	7	1
COc1ccc(S(=O)(=O)N(CC(=O)NC2CC2)c2ccc(C)cc2)cc1OC	13	99*	0.9	-7	8	0
CN(c1cccc(NC(=O)c2ccccc2N(C)S(C)(=O)=O)c1)S(C)(=O)=O	-2	0	1	4	-5	1
O=C(NCc1ccco1)c1cnn2c1NC(c1ccc(Br)cc1)CC2C(F)(F)F (stereo unspecified)	87*	66*	0.1	-3	38*	0.3
CC(=O)NC1Sc2ccccc2N=C1c1ccccc1 (stereo unspecified)	37	40	0.6	8	0	0.6
COc1ccc(C(=O)Oc2ccc(/C=N/O)cc2)cc1	-11	5	1.1	3	17	0.9
COc1ccccc1N1CCN(C(=O)c2cc(-c3cccc(Cl)c3)on2)CC1	9	8	0.9	-2	21	0.9
Cn1cnnc1SCCn1c(N2CCCCC2)nc2c1c(=O)[nH]c(=O)n2C	7	8	0.9	0	7	0.9
SMILES	CYP2C9 inh	CYP2C19 inh	CYP2C9 activ	PostGolgi yeast	PostGolgi ctrl	CYP2C19 act
COc1ccc(/C=N/NC(=O)c2nc(-c3ccccc3)cc(-c3ccccc3)n2)cc1OC	-6	1	1.1	3	32*	1
COc1ccccc1NC(=O)Nc1ccc2c(c1)OCCO2	54*	82*	0.5	1	4	0.2
O=C(Nc1cccc(O)c1)c1cc(S(=O)(=O)N2CCCC2)ccc1Cl	82*	46	0.2	1	4	0.5
O=C(Nc1ccc(Cc2ccncc2)cc1)c1ccco1	98*	96*	0	-1	7	0
CCS(=O)(=O)CCSc1nc(C)cc(C)c1C#N	-28	29	1.3	3	4	0.7
CCCn1c(SCc2nc3sc(C)c(C)c3c(=O)[nH]2)nc2ccccc2c1=O	66*	37	0.3	3	5	0.6
CS(=O)(=O)N(CC(=O)Nc1ccc2c(c1)OCCO2)Cc1ccccc1	28	28	0.7	-2	10	0.7
CCc1ccccc1NC(=O)N1C2CCCC1CC(NC(C)=O)C2 (stereo unspecified)	-13	0	1.1	-2	-6	1
COc1ccc(Cl)cc1NC(=O)N1CCN(CCc2ccccc2)CC1	-130	73*	2.3*	13	17	0.3
CCOC(=O)N1CCC(Nc2ncnc3c2cnn3-c2ccc(C)cc2C)CC1	58*	44	0.4	-8	15	0.6
O=C(Nc1ccc(Cl)cc1)N(CCCN1CCOCC1)Cc1cccs1	48	84*	0.5	4	3	0.2
CCCC(=O)NCCCc1nc2ccccc2n1CCC	-47	7	1.5	9	40*	0.9
COCC(C)OC(=O)C(C#N)c1nc2ccccc2nc1N1CCN(Cc2ccccc2)CC1 (stereo unspecified)	90*	74*	0.1	4	21	0.3
COCc1c(C(=O)OCC(=O)N2c3ccccc3NC(=O)C2(C)C)oc2ccccc12	31	12	0.7	-7	4	0.9
CC1(C)CC(=O)c2sc(NC(=O)C3COc4ccccc4O3)nc2C1 (stereo unspecified)	14	-21	0.9	-6	38*	1.2
O=C(Nc1ccccc1C(=O)O)c1ncn[nH]1	-11	11	1.1	-3	27	0.9
CC(=O)Nc1nc(C)nc(C)c1C(C)=O	-1	1	1	-12	-4	1
COc1ccc(CNC(=O)CCNS(=O)(=O)c2ccc(C)cc2)cc1	-31	6	1.3	-2	5	0.9
COc1ccc(S(=O)(=O)N2CCN(C(=O)c3cnc(C)cn3)CC2)cc1	0	50*	1	2	-9	0.5
CNC(=O)CC12CC3CC(CC(C3)C1)C2	3	-1	1	-9	3	1
c1ccc(Nc2nnc(SCc3cccc4ccccc34)s2)cc1	-111	34	2.1*	-12	8	0.7
COc1ccc(-c2[nH]ncc2Oc2ccccc2OC)c(O)c1	75*	94*	0.3	6	19	0.1
COc1ccccc1NC(=O)N1CCN(c2ccccn2)CC1	-78	25	1.8	-4	-4	0.7
CCCn1c2ccccc2c2nnc(SC(CC)C(=O)Nc3sc4c(c3C#N)CCCC4)nc21 (stereo unspecified)	89*	70*	0.1	-2	2	0.3
